KB-V1 MDR tox: kills drug-selected multidrug resistant KB-V1 cells; KB-V1 MDR cells viability, CellTiter-Glo, 72 h; Potency, µM (titrated, usually from 46.1 µM), hits mostly cytotoxic; 400,000 compounds, 3.4% hits; note: % is set by controls: 0 for no effect and ±100 for the full control effect; nearly all actives have a fitted effect of over 60% in size
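Drug-selected KB-V1 cells, grown in DMEM lacking phenol red with 10% FBS, receive compound titrations; after three days at 37 degrees C, surviving cell ATP is quantified by CellTiter-Glo luminescence and responses normalized and curve-fitted.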
KB-3-1 tox: KB-3-1 parental cell cytotoxicity; 400,000 compounds, 1.4% hits; KB-3-1 viability, CellTiter-Glo ATP luminescence, 72 h; Potency, µM (highest dose often 46.1 µM), actives largely listed as cytotoxic; AID 1347075; note: % is set by controls: 0 for no effect and ±100 for the full control effect; nearly all actives have a fitted effect of over 60% in size
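Here the drug-naive KB-3-1 line serves as comparator for MDR sub-line selectivity; cells received compound titrations, 72 h at 37 °C, then CellTiter-Glo readout.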
MCF10A rereplic: induces DNA re-replication in MCF 10a normal breast cells. MCF 10A DNA re-replication, Hoechst nuclear intensity, 48 h. Potency, µM (doses to about 46.1 µM), for the others: at the top dose activity, positive = re-replication, usual class: activators. 350,000 compounds, 2.9% hits. AID 624296; note: % of control where 0% means no effect; nearly all actives have a fitted effect of over 50% in size
HT1080 IDH1KD tx: kills HT-1080 cells with IDH1 knockdown | 360,000 compounds, 2% hits | HT-1080 IDH1 knockdown viability, ATP luminescence, 48 h | AID 686971 | Potency, µM (titrated, usually from 46.1 µM), for the others: top-dose activity, negative = toxicity, hits mostly cytotoxic;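 note: 0% = DMSO wells and -100% = cell-free medium wells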
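Viability of IDH1-knockdown HT-1080 fibrosarcoma cells was assessed by CellTiter-Glo after 48 h at 37 °C with titrated compound; concentration-effect curves were classified by fit quality and response size.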
HT1080NT lethal: kills 2HG-producing HT-1080-NT fibrosarcoma cells; HT-1080-NT fibrosarcoma viability, CellTiter-Glo ATP luminescence, 48 h; Potency, µM (doses to about 46.1 µM), without a hit: at the top dose activity, negative = less viability, most hits filed as cytotoxic; AID 686970; 360,000 compounds, 1.6% hits;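 note: NT is the 2HG producing partner of a matched IDH1 knockdown line; 0% = DMSO-treated cells and -100% = media-only wells without cells; nearly all actives have a fitted effect of over 55% in size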
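Luminescent CellTiter-Glo readout after 48 hours of compound exposure at 37 degrees C defined viability of HT-1080-NT cells. Activity was normalized to DMSO wells and cell-free media wells; concentration-response curves were fitted and assigned curve classes.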
SW480 rereplic: induces DNA re-replication in SW480 colon adenocarcinoma cells. SW480 DNA re-replication, Hoechst DNA content imaging, 48 h. 340,000 compounds, 1.8% hits. AID 624297. Potency, µM (highest dose often 46.1 µM), for inactives: at the highest dose re-replication activation, usual class: activators; note: % of control where 0% means no effect; nearly all actives have a fitted effect of over 55% in size
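Readout is total intensity of Hoechst-stained nuclei, excited at 405 nm and collected at 500-530 nm. Compound treatment lasted 48 hr at 37 C in 5% CO2 before staining.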
* hit, by the source's call; i = inactive; ? = inconclusive; nt = no result given; ! = a repeat was not active; [ ] = remark or other dose. Only some compounds are listed: those with a hit (about 7.9% of all), similar ones and a draw of the others. Calls come from the whole dose curve; as a rule, active = well fitted curve in the direction sought with a large enough effect; inconclusive = small, poorly fitted or top-dose-only effect, or another doubt; inactive = no such curve, though single readings can be large; an effect the other way counts as inactive or inconclusive. Potency is the fitted concentration of half-maximal effect.

SMILES	KB-V1 MDR tox	KB-3-1 tox	MCF10A rereplic	HT1080 IDH1KD tx	HT1080NT lethal	SW480 rereplic
CC(C)C(=O)Nc1cccc(NC(=S)NC(=O)c2ccc(Cl)cc2)c1	2.91µM*	?	?	?	?	6.2%
Cc1ccc(Nc2nc(NCc3ccco3)nc3nccnc23)cc1Cl	i	?	nt	nt	nt	nt
O=C(COC(=O)c1cc(-c2cccs2)nc2ccccc12)c1ccc(Br)cc1	i	i	nt	nt	nt	nt
Cc1ccc(-c2nnc(-c3ccccc3)c(N3CCOCC3)n2)cc1	5.8µM*	?	?	0.9%	2.9%	?
CCN(CC)CCC(=O)Nc1cccc2c1C(=O)c1ccccc1C2=O	18.4µM*	?	-20.2%	14.6µM*	18.4µM*	?
COc1ccccc1OCc1cc(C(=O)NCc2ccc(N3CCCC3=O)cc2)no1	i	i	0.0%	1.4%	-1.7%	1.6%
COCCN(Cc1nnc(-c2cccs2)o1)C(=O)c1cccc(S(=O)(=O)N2CCOCC2)c1	i	i	-17.1%	11.8%	3.9%	-12.8%
CCOc1ccc(CNC(=O)C2Cc3cc(S(=O)(=O)N4CCCCC4)ccc3N2C(C)=O)cc1 (stereo not given)	i	i	3.0%	6.3%	14.0%	-5.2%
O=C(N/N=C/C=C/c1ccccc1[N+](=O)[O-])c1ccncc1	?	i	-2.5%	-12.9%	-2.6%	0.8%
CN1CCN(c2ccc(Cl)cc2NC(=O)C2COc3ccccc3O2)CC1 (stereo not given)	i	?	18.0%	?	14.6µM*	?
O=C(Nc1ccc(N2CCCCCC2)cc1)c1ccc[nH]1	i	i	-2.2%	0.0%	-5.7%	-3.6%
COc1ccc(NC(=O)c2cc3n(n2)C(C(F)(F)F)CC(c2ccc4c(c2)OCO4)N3)cc1OC (stereo not given)	16.4µM*	i	2.4%	?	-11.5%	?
Cc1ccc(-n2nnnc2SCc2nnc(-c3ccccc3Br)o2)c(C)c1	10.3µM*	i	-1.6%	-5.6%	-25.9%	1.7%
O=C1C(=O)c2cccnc2-c2ncccc21	18.4µM*	3.66µM*	nt	0.581µM*	1.03µM*	nt
CCCN(C(=O)c1cc2c(=O)n(CC)c3ccccc3c2s1)c1ccccc1F	i	i	nt	nt	nt	nt
Cc1cccc(NC(=S)N(CCN(C)C)Cc2cc3cccc(C)c3[nH]c2=O)c1	16.4µM*	i	3.3%	-8.5%	-14.0%	?
CC(=O)C[C@H]1c2cc(C(F)(F)F)ccc2S(=O)(=O)N1c1ccccc1	8.2µM*!	?	-6.6%	-0.5%	0.0%	-9.3%
Cc1ccc(S(=O)(=O)c2nnn3c2nc(N2CCCCC2)c2ccccc23)cc1	?	i	6.3%	6.2%	12.1%	-3.3%
CCSc1ccccc1C(=O)n1nnc2ccccc21	i	?	15.8µM*	?	?	?
COc1cccc(C(C)(O)c2nc(-c3cnc4ccccc4c3)cs2)c1 (stereo not given)	i	i	nt	?	-20.1%	nt
Cc1ccc2c(Cl)c(C(=O)Nc3ccc4c(c3)OCO4)sc2c1	i	i	?	22.6%	22.1%	20.6µM*
CCC(=O)c1ccc2c(c1)N(CCCN1CCN(CCO)CC1)c1ccccc1S2	nt	nt	33.5µM*	nt	nt	?
CCOC(=O)c1c(S(=O)(=O)N2CCCC(C)C2)c(C)n(C)c1C (stereo not given)	i	i	-1.0%	-2.4%	-1.7%	-2.4%
CCOC(=O)C1=C[C@@H](C(C)C)N(S(=O)(=O)c2ccc([N+](=O)[O-])cc2)[C@H]1c1ccccc1	?	11.6µM*	nt	-19.1%	-0.2%	nt
COc1ccc(C)cc1S(=O)(=O)N1CCN(S(=O)(=O)c2cc(C)ccc2OC)CC1	?	i	-5.8%	0.8%	-0.6%	-3.1%
Cc1ccc(NC(=O)CCNC(=O)c2ccco2)cc1Cl	i	?	-2.8%	-4.7%	-8.8%	-16.0%

Compound activity (PubChem BioAssay)
